Test results: PubChem BioAssay (NCI)
The panel holds about 83,000 compounds, 20% with a hit somewhere; the sample as a whole holds those more often.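 The test compound was applied at a single concentration to cells in 96-well plates for 48 hours, and percent growth was recorded.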 Unmarked numbers belong to inactive results. Calls of active or inactive are those of the source. Rule for the calls: active = growth percent below 10; inactive = the rest.

system: MDA-MB-468 breast; assay: NCI-60 one-dose screen, 48 h (100 = growth as untreated, 0 = no growth, -100 = all killed); conditions: 10 µM unless noted

Row | SMILES | growth
1 | Cc1cccc(Cc2cnc(NC(=O)c3ccc4nnsc4c3)s2)c1 | 94.8%
2 | COc1ccc(-n2c(=O)c3ccccc3n(Cc3ccc(C(=O)NO)cc3)c2=O)cc1 | 3.21% (active)
3 | O=C(Nc1ccccc1)c1cc2ccccc2s1 | 89.1%
4 | COc1ccc(C2=NN(c3ccc(S(N)(=O)=O)cc3)C(c3cn(-c4ccccc4)nc3-c3ccc(Cl)cc3)C2)cc1 (stereo not given) | 106%
5 | CCC/C(=N\NC(N)=O)C(OC)OC | 103%
6 | CCOC(=O)c1cn2ncnc(Oc3ccc(NC(=O)NCCN(CC)CC)c(Cl)c3)c2c1C | 52.8%
7 | CCN(CC)CCNC(=O)c1c(C)[nH]c(/C=C2\C(=O)Nc3cc(NC(=O)NC(=O)c4ccc(OC)cc4F)ccc32)c1C | 75.2%
8 | CCCCC(=O)c1ccc(OC)cc1 | 85.2%
9 | O=C(CCc1nnc2sc(-c3cc(O)c(O)c(O)c3)nn12)c1nc2ccccc2[nH]1 | 86.8%
10 | O=C1C(Cl)=C(Nc2ccc(S(=O)(=O)c3ccc(NC4=C(Cl)C(=O)c5ccccc5C4=O)cc3)cc2)C(=O)c2ccccc21 | -60.1% (active)
11 | c1ccc2cc(Cn3c(-c4cccc5ccccc45)[n+](Cc4ccc5ccccc5c4)c4c5ccccc5c5ccccc5c43)ccc2c1 | -71.4% (active)
12 | C=C(C)[C@@H]1CC[C@]2(C(=O)NC3CCCCC3)CC[C@]3(C)[C@H](CC[C@@H]4[C@@]5(C)CCC(=O)C(C)(C)[C@@H]5CC[C@]43C)[C@@H]12 | 83.5%
13 | O=C(NCC(c1ccsc1)N1CCCCCC1)c1ccc(C(F)(F)F)cc1 (stereo not given) | 95.3%
14 | Cn1c([N+](=O)[O-])cnc1/C=C1\Oc2ccccc2C1=O | 28.3%
15 | O=C1/C(=C\c2c[nH]c3ccccc23)c2ccccc2N1c1c(Cl)cccc1Cl | 8.39% (active)
16 | O=[N+]([O-])c1ccc(-c2cc3c(Nc4ccc(Cl)c(C(F)(F)F)c4)ncnc3s2)cc1 | -10.2% (active)
17 | Cc1cccc2c(=O)c3c(sc12)c(NCc1ccccc1)nc1ccccc13 | -12.7% (active)
18 | Cc1ccc2c3c(cccc13)-c1ccccc1C2=O | 97%
19 | COc1ccc(-c2nn(-c3cccc(Cl)c3)cc2-c2cc(-c3cccs3)[nH]c(=S)n2)cc1 | 67.8%
20 | O=C(N/N=C/c1c[nH]c2ccccc12)c1cc(-c2ccccc2)on1 | 94.9%

Row | SMILES | growth
21 | C=C(C)[C@@H]1CC[C@]2(C(=O)NCCCCCCN(CCCN)CCCN)CC[C@]3(C)[C@H](CC[C@@H]4[C@@]5(C)CC[C@H](OCCCN)C(C)(C)[C@@H]5CC[C@]43C)[C@@H]12 | 21.2% [100 µM]
22 | c1ccc(CNc2nc(Nc3ccccc3)nc3ccccc23)cc1 | 13.2%
23 | Oc1c(C(Nc2ccccc2Br)c2ccccc2)ccc2cccnc12 (stereo not given) | -4% (active)
24 | CCCC(=O)c1cc(C)ccc1OC | 113%
25 | CCc1ccc(NC(=O)N[C@@H](Cc2cccc(F)c2)C(=O)N[C@@H]2C(=O)N3CCC[C@H]3C(=O)N3CCCC[C@H]3C(=O)N[C@@H](C)C(=O)N3C[C@H](C)C[C@H]3C(=O)O[C@H]2C)c(F)c1 | -18.2% (active)
26 | CCN(CC)CCCC(Nc1c2ccc(Cl)cc2nc2ccc(OC)cc12)c1ccc(Cl)cc1 (stereo not given) | -78.5% (active)
27 | CCNC(=O)N1CCc2c(Cl)c3c(c(OC)c2[C@@H]1[C@H]1OCc2c1ccc(OC)c2OC)OCCO3 | -8.07% (active)
28 | Cn1ccnc1C(=O)/C=C/c1ccc(C(=O)Nc2nc3ccccc3[nH]2)cc1 | -3.55% (active)
29 | O=C(Cn1nnc2ccccc21)N/N=C/c1c[nH]c2ccccc12 | 34.5%
30 | Nc1no[n+]([O-])c1-c1nnc2c(n1)-c1ccccc1C2=O | 41.5%
31 | Cc1ccc(-c2cc3c(cc2O)C2CCCCC2(N2CCOCC2)O3)cc1 (stereo not given) | 87.9%
32 | O=C(Nc1cccc(Cl)c1)Oc1c(Br)c(Br)c(Br)c(Br)c1Br | 94.1%
33 | O=C(NCc1ccc(Cn2c(=O)sn(-c3ccccc3)c2=O)cc1)OCc1ccc2cccc(O)c2n1 | -73.3% (active)
34 | O=[N+]([O-])c1ccc(-c2nc(N(CCO)CCO)c3ccccc3n2)o1 | -73.5% (active)
35 | COc1ccc(C(=O)/C=C/c2c[n+](=O)c3ccc(F)cc3n2[O-])cc1 | 101%
36 | COc1cc(-c2nn(-c3ccc(NC(=O)NCCCNC(=O)c4ccccc4)cc3)cc2-c2ccncc2)ccc1Cl | 9.32% (active)
37 | Cc1cc(C)nc(NC(N)=NCCc2ccccc2)n1 | -3.56% (active)
38 | CC1(CO)CCCC12OCCO2 (stereo not given) | 102%
39 | O=C(N/N=C/c1cc(Cl)ccc1O)c1ccccc1Nc1ccnc(C(F)(F)F)c1 | 12.8%
40 | OCCN(CCO)C(=S)S | 102%
